Rows were chosen to be rich in hits. Some 18% of all compounds tested hit in one or more screens of this group.
TDP1 cell noCPT: qHTS for Inhibitors of human tyrosyl-DNA phosphodiesterase 1 (TDP1): qHTS in cells in absence of CPT. Potency, µM (titrated, usually from 46.2 µM), most hits filed as inhibitors. 15% of 420,000 active. DT40 Tdp1-/- hTDP1 cells, no CPT, ATP luminescence, 48 h; note: nearly all actives have a fitted effect of over 55% in size
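Stably hTDP1-transfected Tdp1-null chicken DT40 cells were treated with library compounds minus camptothecin and grown for at least 48 hr at 37 °C, after which cellular ATP was quantified by luminescence.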
GCN5L2 inh: qHTS Assay for Inhibitors of GCN5L2 | Potency, µM (series often up to 58.9 µM), actives largely listed as inhibitors | Histone acetyltransferase KAT2A (Homo sapiens), Q92830 | GCN5L2 HAT assay, ThioGlo1 CoA-SH fluorescence | 0.21% of 390,000 active | AID 504327, 2011
Target sequence (Q92830 whole entry, looked up): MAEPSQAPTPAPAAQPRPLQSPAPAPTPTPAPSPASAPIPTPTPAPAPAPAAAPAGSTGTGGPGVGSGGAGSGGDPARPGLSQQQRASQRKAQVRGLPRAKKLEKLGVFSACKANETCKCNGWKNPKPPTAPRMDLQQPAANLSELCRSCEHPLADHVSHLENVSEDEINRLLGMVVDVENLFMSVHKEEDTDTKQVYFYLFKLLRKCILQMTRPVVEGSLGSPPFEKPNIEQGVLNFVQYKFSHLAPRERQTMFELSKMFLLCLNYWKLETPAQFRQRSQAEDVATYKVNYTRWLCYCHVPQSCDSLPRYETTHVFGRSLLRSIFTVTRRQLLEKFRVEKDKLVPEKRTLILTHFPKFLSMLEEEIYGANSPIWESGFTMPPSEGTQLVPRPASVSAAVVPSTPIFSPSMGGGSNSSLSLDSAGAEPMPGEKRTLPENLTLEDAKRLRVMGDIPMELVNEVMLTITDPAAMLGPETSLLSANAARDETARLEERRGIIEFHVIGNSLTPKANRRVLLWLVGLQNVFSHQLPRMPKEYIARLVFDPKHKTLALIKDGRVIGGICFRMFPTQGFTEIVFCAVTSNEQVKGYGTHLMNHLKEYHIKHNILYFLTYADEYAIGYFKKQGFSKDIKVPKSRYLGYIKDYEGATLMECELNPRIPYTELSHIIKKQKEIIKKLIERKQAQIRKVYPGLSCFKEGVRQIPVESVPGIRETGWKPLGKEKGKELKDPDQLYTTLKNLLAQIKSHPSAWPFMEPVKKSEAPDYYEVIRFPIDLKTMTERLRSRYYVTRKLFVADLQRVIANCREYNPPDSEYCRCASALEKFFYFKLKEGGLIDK
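GCN5L2 (20nM final) in 50mM HEPES, 0.1mM EDTA pH 7.5, 0.01% Tween-20 was preincubated 15 min at room temperature with compound, then given ThioGlo1 (50uM), H3(1-25) peptide (75uM) and acetyl-CoA (70uM); CoA-thiol fluorescence (Ex340/Em540) was read at 0 and 20 min.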
DT40 TDP1 CPT: qHTS for Inhibitors of human tyrosyl-DNA phosphodiesterase 1 (TDP1): qHTS in cells in presence of CPT; AID 686979, 2013; Potency, µM (series often up to 46.2 µM), most hits filed as inhibitors; 12% of 420,000 active; chicken DT40 Tdp1-/-;hTDP1 cells + 20 nM CPT, ATP luminescence, 48 h; note: nearly all actives have a fitted effect of over 55% in size
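Chicken DT40 Tdp1-/- cells complemented with human TDP1, 400 cells/well, exposed to compounds plus 20 nM camptothecin for at least 48 h at 37 C; viability read as ATP content by CellTiter-Glo luminescence.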
VDR inh: Inhibitors of the vitamin D receptor (VDR): qHTS. Vitamin D3 receptor (Homo sapiens), P11473. VDR-SRC2-3 peptide fluorescence polarization, 2 h. Potency, µM, most hits filed as inhibitors. 0.93% of 400,000 active. AID 504847, 2011
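Reagent solutions, kept cold and dark, are dispensed first; compounds are then pinned in at 23 nl, plates briefly spun, and incubated 2 h at ambient temperature. Inhibition of VDR–SRC2-3 peptide binding is read by fluorescence polarization.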
TDP1 block: qHTS Assay for Inhibitors of Tyrosyl-DNA Phosphodiesterase (TDP1) | 0.28% of 350,000 active | Tyrosyl-DNA phosphodiesterase 1 (Homo sapiens), Q9NUW8 | AID 485290, 2010 | recombinant TDP1, AlphaScreen DNA substrate cleavage | Potency, µM (doses to about 130 µM), most hits filed as inhibitors; note: nearly all actives have a fitted effect of over 40% in size
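AlphaScreen read-out: signal falls as enzyme removes the 3' tyrosine-FITC from a 5'-biotinylated DNA oligo (15 nM, 5 min, RT). Enzyme was E. coli-made recombinant Tdp1 at 1 nM, exposed to compound for 15 min beforehand; beads 10 ug/ml, 10 min.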
PLK1 PBD inh: qHTS for Inhibitors of PLK1-PDB (polo-like kinase 1 - polo-box domain): Primary Screen. Serine/threonine-protein kinase PLK1 (Homo sapiens), P53350. Plk1 PBD binding of FITC phosphopeptide, fluorescence polarization. Potency, µM, most hits filed as inhibitors. 2.8% of 360,000 active; note: series mostly up to about 57 µM; nearly all actives have a fitted effect of over 65% in size
A number is an active result; 0 = inactive; ? = inconclusive; - = not tested or not shown. Calls come from the whole dose curve; as a rule, active = well fitted curve in the direction sought with a large enough effect; inconclusive = small, poorly fitted or top-dose-only effect, or another doubt; inactive = no such curve, though single readings can be large; an effect the other way counts as inactive or inconclusive.

SMILES | TDP1 cell noCPT | GCN5L2 inh | DT40 TDP1 CPT | VDR inh | TDP1 block | PLK1 PBD inh
CCOC(=O)NN=C1CN(S(=O)(=O)c2ccc(C)cc2)C1 | 0 | 0 | 0 | 0 | 0 | 0
Cc1ccc(C2C(C(N)=S)=C(N)OC3=C2C(=O)CC(C)(C)C3)cc1 (centres undefined) | 0 | 0 | 0 | ? | 0 | 0
COc1cc(NC(=O)CCN2CCN(C/C=C/c3ccccc3)CC2)cc(OC)c1 | 21µM | 0 | ? | 0 | 0 | 0
CCC(C)c1ccccc1NC(=O)COC(=O)c1ccc2c(c1)S(=O)(=O)c1ccccc1C2=O (centres undefined) | 0 | 0 | 0 | 0 | 0 | 0
CCCCn1c(N)c(N(CC(C)C)C(=O)c2ccc(S(=O)(=O)N3CCC(C)CC3)cc2)c(=O)[nH]c1=O | 0 | 0 | 0 | 0 | 0 | 0
O=C(c1ccccc1Br)N(Cc1ccccc1)c1ccccc1 | 12µM | 0 | 21µM | 0 | 0 | 0
CC(=O)Nc1ccc(S(=O)(=O)NC2=NCN(C(C)C)CN2)cc1 | 0 | 0 | 0 | 0 | 0 | -
COc1cccc(C2=NCCc3cc4c(cc32)OCO4)c1OC | ? | 0 | 0 | 0 | 0 | 0
CN(Cc1ccccc1)C(=O)c1ccc(NC(=O)Cc2ccc(NC(=O)C3CCN(S(=O)(=O)c4cccc([N+](=O)[O-])c4)CC3)cc2)cc1 | ? | - | 13µM | 0 | - | ?
COc1cc2c(cc1OC)CN(C(=O)c1cccc([N+](=O)[O-])c1)CC2 | ? | 0 | 26µM | 79µM | 0 | 27µM
CCCCN1CCNC[C@H]1Cc1ccc(O)cc1 | 0 | 0 | 0 | 0 | - | 0
Cc1ccc(NNC(=S)Nc2ccc(C(C)C)cc2)c(C)c1 | 16µM | 0 | ? | 0 | 0 | 17µM
C#CCN(C[C@@H]1[C@@H](OC(=O)NCc2ccccc2)[C@@H](OC(=O)NCc2ccccc2)CN(C(=O)OC(C)C)N1C(=O)OC(C)C)S(=O)(=O)c1ccc(C)cc1 | 12µM | - | 21µM | - | - | ?
O=C(C1CCN(Cc2cc(Cl)ccc2O)CC1)N1CCN(Cc2ccccc2)CC1 | 21µM | 0 | ? | 0 | 0 | 0
CN(C)C(=S)N=c1ssc(=S)n1Cc1cccnc1 | 2.6µM | - | 1.8µM | 50µM | - | 27µM
COc1ccc(S(=O)(=O)c2ccc(O)cc2)cc1 | 0 | 0 | 0 | 0 | 0 | ?
CCn1c(C)c(CS(=O)(=O)c2ccccc2)[nH]c1=O | 2.91µM | 0 | 4.11µM | ? | 0 | 3.36µM
COc1ccc(C(=O)CSc2nnc(CC(=O)Nc3ccccc3OC)n2C)cc1 | ? | 0 | 0 | 0 | 0 | 0
O=C(Nc1cccc(O)c1)c1cc(-c2ccco2)on1 | 14.6µM | 0 | ? | 0 | 0 | 0
Cc1cccnc1C(NC(=O)C1CCN(CCOc2ccc(F)cc2)CC1)c1ccc(Cl)cc1 (centres undefined) | 16µM | - | ? | - | - | 0
CCN(CC(=O)Nc1ccccc1C(F)(F)F)C(=O)c1ccccc1OCc1ccc(F)cc1 | 21µM | - | 16µM | 0 | - | 0
CN(C)C(CNC(=O)c1cccc(C(F)(F)F)c1)c1ccco1 (centres undefined) | 0 | 0 | 0 | 0 | - | 0
CCN(Cc1ccncc1)C(=O)c1cc(COc2ccc(F)cc2Cl)on1 | ? | 0 | 16.4µM | 0 | 0 | 0
CCOC(=O)c1cc2c(=O)n3ccccc3nc2n(Cc2ccco2)c1=NC(=O)c1cccnc1 | ? | 0 | ? | ? | - | 0
CNc1nc(Nc2ccc(C(C)=O)cc2)nc(OC(C(F)(F)F)C(F)(F)F)n1 | 23µM | 0 | ? | 0 | 0 | 0
SMILES | TDP1 cell noCPT | GCN5L2 inh | DT40 TDP1 CPT | VDR inh | TDP1 block | PLK1 PBD inh
O=C(c1cccc(F)c1)N1CCC2(CCCN(c3ccc(-c4ccccc4)cc3)C2)CC1 | ? | 0 | 0 | 0 | - | -
CCc1cc2c(cc3c(=O)n(CC(=O)NC(C)C)nc(CC)n32)s1 | 16µM | 0 | ? | 0 | 0 | -
CC(=O)Nc1ccc(C2Nc3c(C)cc(C)cc3-c3cc(C)nn32)cc1 (centres undefined) | ? | 0 | 18µM | 0 | 0 | -
CC(NC(=O)C1CCCN1C(=O)OC(C)(C)C)C(=O)OCc1ccccc1 (centres undefined) | ? | - | 23µM | - | - | 0
N#CCCCSc1nnnn1-c1cc(C(F)(F)F)cc(C(F)(F)F)c1 | - | - | - | 0 | 0 | -
COc1ccc(Cl)cc1NC(=O)CN(C)CC(=O)Nc1ccccc1-c1ccccc1 | 23.1µM | 0 | 18.4µM | 0 | 0 | 0
N#Cc1cccc(NS(=O)(=O)c2ccc3c(c2)CCC(=O)N3)c1 | - | - | - | - | 0 | -
COc1ccc([N+](=O)[O-])c2c1CCN2C(=O)CC[C@H](N)C(=O)O | 0 | 0 | 0 | 0 | 0 | -
COc1ccc(N/C(=C(/C(Cl)=C(Cl)Cl)[N+](=O)[O-])n2nnc3ccccc32)cc1 | - | 0 | - | - | 0 | -
O=C(CN1C(=O)NC2(CCCC2)C1=O)N1CCN(S(=O)(=O)c2ccccc2[N+](=O)[O-])CC1 | 0 | 0 | 0 | 0 | - | 0
Fc1ccc(-c2nc3c4ccccc4ccn3c2Cc2ccccc2)cc1 | ? | - | 0 | - | - | 0
CCOc1ncccc1C(=O)NCc1ccc(OC)cc1 | 14.6µM | 0 | 16.4µM | 0 | 0 | 0
CCCCCCSc1ccc([C@@H]2[C@H]3C(=O)N(CC)C(=O)[C@H]3[C@]3(C(=O)OC)CCCN23)cc1 | ? | 0 | 21µM | 0 | 0 | 0
O=C(Nc1ccccc1)C1=C[C@H](c2ccc(Br)cc2)C[C@H](OCc2ccc(CO)cc2)O1 | ? | 0 | 29µM | 0 | 0 | 0
CC1CN(C(=O)/C(C#N)=C2\N=C(NC(=O)c3ccccc3Cl)c3ccccc32)CC(C)O1 (centres undefined) | - | 0 | - | - | 0 | -
CC(C)C[C@@H](CN(C)N=O)N(C[C@H](Cc1ccccc1)N(CCc1ccccc1)N=O)N=O | 18µM | 0 | ? | ? | 0 | 0
Nc1ccc2c(c1)C=C/C2=C\c1ccccc1 | ? | - | 0 | - | - | -
Oc1ccc(Cl)cc1N=Nc1ccccc1 | 0 | 0 | 0 | 0 | 0 | 0
CC(=O)Nc1ccc2nc(NC(=O)COc3cccc(C)c3)sc2c1 | ? | 0 | 0 | 0 | 0 | 0
COc1ccc(CN2CCN(Cc3c[nH]c4ccccc34)CC2)c(OC)c1 | 0.29µM | - | 0 | - | - | 0
Cc1nnc(N/N=C/c2cc([N+](=O)[O-])c(N3CCC(C)CC3)cc2N2CCC(C)CC2)n1N | ? | 0 | 0 | 0 | 0 | 0
